The values below come from PubChem BioAssay.

Activity calls are given as the source filed them.

The test system of assay [1] is PRMT1 (protein arginine N-methyltransferase 1). Briefly: PRMT1 binders on small-molecule microarrays, primary screen, biochemical, small-molecule microarray, 635 nm fluorescence (AID 1088).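 Note: binding of Prmt1 protein to compounds spotted on small-molecule microarray slides.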 Particulars: small-molecule microarray binding, higher = more signal.
Assay [2] is described as follows: yeast growth modulation, basal conditions, primary screen, YJM789 clinical isolate, OD600, 24 h (AID 1089).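 Note: growth of clinical yeast isolate S. cerevisiae YJM 789 seeded 1000 cells per well; test concentration not given here.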 The note with it: S. cerevisiae YJM789 growth, higher = more signal, called active from +8 up or from −8 down.
Assay [3] in a line: fission yeast growth modulation, primary screen, strain 972, OD600, 24 h, no modulator (AID 1090).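 Note: basal condition with compound alone and no growth modifier present; test concentration not given here.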 Particulars: S. pombe 972 growth, higher = more signal, called active from +8 up or from −8 down.
Assay [4] can be described thus: S. cerevisiae growth modulation with rapamycin, primary screen, strain BY4716, OD600, 96 h (AID 1091). Note: test concentration not given here. Particulars: higher = more signal, called active from +8 up or from −8 down.
The target in assay [5] is Torsin-1A-interacting protein 2 (Homo sapiens) (UniProt Q8NFQ8). Kind of assay: LULL1 binders on small-molecule microarray, primary screen, cell lysate, human LULL1 lysate, 635/667 nm fluorescence (AID 1092).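 Note: probe is lysate of COS7 cells overexpressing human LULL1; score merges per-feature 667 nm fluorescence with signal-to-noise.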 Particulars: hLULL1 lysate binding, 635 nm fluorescence, higher = more signal.
Chain of Torsin-1A-interacting protein 2 (Homo sapiens) (Q8NFQ8 whole entry, looked up): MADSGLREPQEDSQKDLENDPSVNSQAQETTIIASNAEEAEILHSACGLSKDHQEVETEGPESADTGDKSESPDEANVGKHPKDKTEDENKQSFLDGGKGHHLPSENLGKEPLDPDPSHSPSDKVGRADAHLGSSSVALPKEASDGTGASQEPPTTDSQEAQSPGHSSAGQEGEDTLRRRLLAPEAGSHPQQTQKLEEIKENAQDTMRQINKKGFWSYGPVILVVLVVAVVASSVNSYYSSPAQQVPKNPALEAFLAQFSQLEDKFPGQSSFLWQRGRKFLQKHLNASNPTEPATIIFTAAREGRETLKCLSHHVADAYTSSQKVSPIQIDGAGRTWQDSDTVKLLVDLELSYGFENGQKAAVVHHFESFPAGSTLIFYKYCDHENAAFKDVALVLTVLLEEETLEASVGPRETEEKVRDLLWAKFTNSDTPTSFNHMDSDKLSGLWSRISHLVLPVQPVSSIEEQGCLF
Assay [6] in a line: E. coli growth modulation, two-sided OD650, primary screen, E. coli filamentation project, strain DRC41, 24 h (AID 1093).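 Note: MC1000 strain lacking acrAB efflux and sulA so SOS filamentation is blocked; test concentration not given here.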 The note with it: OD650, 24 h, higher = more signal, called active from +8 up or from −8 down.
A short description of assay [7]: small-molecule microarray binders of probe aLefty2, primary screen, biochemical, biotinylated probe, 635/667 nm fluorescence (AID 1094).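 Note: score merges spot fluorescence near 667 nm with spot signal-to-noise ratio.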 Particulars: higher = more signal.
Assay [8] deals with Noggin (protein binding on small-molecule microarray). Briefly: Noggin binders on small-molecule microarray, primary screen, biochemical, 635/667 nm fluorescence (AID 1095).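 Note: score merges 667 nm feature fluorescence with signal to noise over triplicate slides.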 Particulars: 635 nm fluorescence, higher = more signal.
Assay [9] deals with Neurogenic locus notch homolog protein 3 (Homo sapiens) (UniProt Q9UM47). Kind of assay: NOTCH3 binders on small-molecule microarray, primary screen, biochemical, 635/667 nm fluorescence (AID 1096). Particulars: NOTCH3 binding, 635 nm fluorescence, higher = more signal.
Chain of Neurogenic locus notch homolog protein 3 (Homo sapiens) (Q9UM47 whole entry, looked up): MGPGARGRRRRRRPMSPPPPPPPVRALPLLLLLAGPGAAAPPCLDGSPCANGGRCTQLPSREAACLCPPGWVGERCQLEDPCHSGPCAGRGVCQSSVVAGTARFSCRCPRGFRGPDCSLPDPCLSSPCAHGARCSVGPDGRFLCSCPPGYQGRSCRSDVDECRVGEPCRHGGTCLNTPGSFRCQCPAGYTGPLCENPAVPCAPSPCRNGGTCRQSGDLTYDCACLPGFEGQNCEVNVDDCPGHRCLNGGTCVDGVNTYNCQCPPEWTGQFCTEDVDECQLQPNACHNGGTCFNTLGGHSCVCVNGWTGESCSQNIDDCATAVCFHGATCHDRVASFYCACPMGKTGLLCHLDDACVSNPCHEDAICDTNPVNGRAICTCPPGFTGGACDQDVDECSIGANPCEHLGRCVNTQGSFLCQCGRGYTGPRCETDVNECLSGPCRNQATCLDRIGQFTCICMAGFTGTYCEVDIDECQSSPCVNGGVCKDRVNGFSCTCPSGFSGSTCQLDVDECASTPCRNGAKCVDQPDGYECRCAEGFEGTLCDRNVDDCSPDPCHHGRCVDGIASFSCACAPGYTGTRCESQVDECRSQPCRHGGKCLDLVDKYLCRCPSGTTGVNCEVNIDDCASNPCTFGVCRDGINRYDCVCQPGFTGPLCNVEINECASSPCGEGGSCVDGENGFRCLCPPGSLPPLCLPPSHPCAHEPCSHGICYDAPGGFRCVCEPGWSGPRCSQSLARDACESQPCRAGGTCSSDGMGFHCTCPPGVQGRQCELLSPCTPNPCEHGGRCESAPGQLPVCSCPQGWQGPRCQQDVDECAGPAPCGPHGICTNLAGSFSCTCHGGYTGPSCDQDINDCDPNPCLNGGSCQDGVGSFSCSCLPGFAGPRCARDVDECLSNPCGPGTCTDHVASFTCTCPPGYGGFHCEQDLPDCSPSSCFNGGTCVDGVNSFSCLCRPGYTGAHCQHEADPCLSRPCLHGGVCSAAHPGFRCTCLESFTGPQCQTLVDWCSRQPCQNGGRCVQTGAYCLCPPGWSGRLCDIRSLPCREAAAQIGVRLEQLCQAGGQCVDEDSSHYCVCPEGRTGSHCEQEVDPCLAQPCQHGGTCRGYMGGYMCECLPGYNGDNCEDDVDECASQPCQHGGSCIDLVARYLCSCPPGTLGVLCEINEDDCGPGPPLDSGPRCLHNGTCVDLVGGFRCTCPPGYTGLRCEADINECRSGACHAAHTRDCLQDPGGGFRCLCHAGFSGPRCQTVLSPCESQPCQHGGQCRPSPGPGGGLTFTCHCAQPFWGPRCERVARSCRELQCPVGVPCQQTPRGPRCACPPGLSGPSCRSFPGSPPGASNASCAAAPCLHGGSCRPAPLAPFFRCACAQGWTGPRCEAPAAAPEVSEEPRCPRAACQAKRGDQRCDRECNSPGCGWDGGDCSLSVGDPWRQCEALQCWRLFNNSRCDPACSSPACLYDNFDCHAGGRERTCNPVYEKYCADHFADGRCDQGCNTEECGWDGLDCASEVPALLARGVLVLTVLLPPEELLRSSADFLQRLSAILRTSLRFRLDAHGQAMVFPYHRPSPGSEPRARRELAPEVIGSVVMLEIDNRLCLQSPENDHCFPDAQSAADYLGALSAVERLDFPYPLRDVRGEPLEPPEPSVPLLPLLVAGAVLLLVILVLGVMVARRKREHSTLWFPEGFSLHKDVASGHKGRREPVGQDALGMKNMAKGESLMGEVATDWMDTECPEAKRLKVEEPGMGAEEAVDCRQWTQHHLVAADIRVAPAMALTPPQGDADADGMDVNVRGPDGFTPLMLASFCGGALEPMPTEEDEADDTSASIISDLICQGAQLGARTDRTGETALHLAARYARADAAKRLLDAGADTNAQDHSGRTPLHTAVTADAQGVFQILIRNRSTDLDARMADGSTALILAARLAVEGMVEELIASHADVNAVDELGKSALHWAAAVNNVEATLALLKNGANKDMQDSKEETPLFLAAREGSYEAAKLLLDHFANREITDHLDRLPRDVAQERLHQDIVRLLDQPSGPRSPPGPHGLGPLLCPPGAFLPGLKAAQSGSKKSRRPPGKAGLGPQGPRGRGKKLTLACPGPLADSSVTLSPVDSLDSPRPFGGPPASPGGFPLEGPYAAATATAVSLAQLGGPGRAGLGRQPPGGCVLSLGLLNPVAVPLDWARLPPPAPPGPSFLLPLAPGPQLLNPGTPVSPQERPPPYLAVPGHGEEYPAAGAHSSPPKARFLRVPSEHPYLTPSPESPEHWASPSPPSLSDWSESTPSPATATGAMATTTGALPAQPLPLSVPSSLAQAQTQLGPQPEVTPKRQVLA
The nature of assay [10]: small-molecule microarray binders of probe aEGFR, primary screen, biochemical, biotinylated probe, 635/667 nm fluorescence (AID 1097).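 Note: probe is a biotinylated anti-EGFR antibody binding compounds printed on slides; score combines fluorescence near 667 nm and signal to noise of each spot.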 Particulars: higher = more signal.
Assay [11] has as its system Plasmodium falciparum Sir2 (PF13_0152, Sir2A). Briefly: pfSir2 binders on small-molecule microarrays, primary screen, biochemical, small-molecule microarray, 635 nm fluorescence (AID 1098).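 Note: score merges spot fluorescence intensity with its signal-to-noise ratio.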 The note with it: small-molecule microarray binding, fluorescence 635 nm; higher = more signal.
Assay [12] is described as follows: small-molecule microarray binders of probe aDKK1, primary screen, biochemical, biotinylated probe, 635/667 nm fluorescence (AID 1099).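 Note: score merges 667nm spot fluorescence with signal to noise across triplicate slides; reference of the scale not given here.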 The note with it: higher = more signal.
Assay [13] can be described thus: small-molecule microarray binders of probe aCHRDL2, primary screen, biochemical, biotinylated probe, 635/667 nm fluorescence (AID 1100). The note with it: higher = more signal.
A short description of assay [14]: splicing luciferase reporter signal modulators, primary screen, spliceosome inhibition project, cell-based, HEK293, splice +/- reporter (AID 1101).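 Note: HEK293 cells carrying a splicing-competent luciferase reporter gene; test concentration not given here.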 The note with it: luminescence, 24 h, higher = more signal, called active from +8 up or from −8 down.
Assay [15] addresses Fibroblast growth factor 10 (Homo sapiens) (UniProt O15520). Kind of assay: FGF10 binders on small-molecule microarrays, primary screen, biochemical, small-molecule microarray, 635 nm fluorescence (AID 1102). The note with it: FGF10 binding, fluorescence 635 nm, higher = more signal.
The test system of assay [16] is glycogen synthase kinase-3 (GSK3A per assay name; protocol says GSK3B). Briefly: GSK3 binders on small-molecule microarrays, primary screen, biochemical, small-molecule microarray, 635 nm fluorescence, GSK3A (AID 1103). Note: the record names both GSK3A and GSK3B. Particulars: small-molecule microarray binding, fluorescence 635 nm; higher = more signal.
For assay [17], the target named is Epidermal growth factor receptor (Homo sapiens) (UniProt P00533). Briefly: EGFR binders on small-molecule microarrays, primary screen, biochemical, small-molecule microarray, 635 nm fluorescence (AID 1104).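 Note: score merges 667 nm emission intensity with spot signal to noise over triplicate slides.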 Particulars: EGFR binding, higher = more signal.
Chain of Epidermal growth factor receptor (Homo sapiens) (P00533 whole entry, looked up): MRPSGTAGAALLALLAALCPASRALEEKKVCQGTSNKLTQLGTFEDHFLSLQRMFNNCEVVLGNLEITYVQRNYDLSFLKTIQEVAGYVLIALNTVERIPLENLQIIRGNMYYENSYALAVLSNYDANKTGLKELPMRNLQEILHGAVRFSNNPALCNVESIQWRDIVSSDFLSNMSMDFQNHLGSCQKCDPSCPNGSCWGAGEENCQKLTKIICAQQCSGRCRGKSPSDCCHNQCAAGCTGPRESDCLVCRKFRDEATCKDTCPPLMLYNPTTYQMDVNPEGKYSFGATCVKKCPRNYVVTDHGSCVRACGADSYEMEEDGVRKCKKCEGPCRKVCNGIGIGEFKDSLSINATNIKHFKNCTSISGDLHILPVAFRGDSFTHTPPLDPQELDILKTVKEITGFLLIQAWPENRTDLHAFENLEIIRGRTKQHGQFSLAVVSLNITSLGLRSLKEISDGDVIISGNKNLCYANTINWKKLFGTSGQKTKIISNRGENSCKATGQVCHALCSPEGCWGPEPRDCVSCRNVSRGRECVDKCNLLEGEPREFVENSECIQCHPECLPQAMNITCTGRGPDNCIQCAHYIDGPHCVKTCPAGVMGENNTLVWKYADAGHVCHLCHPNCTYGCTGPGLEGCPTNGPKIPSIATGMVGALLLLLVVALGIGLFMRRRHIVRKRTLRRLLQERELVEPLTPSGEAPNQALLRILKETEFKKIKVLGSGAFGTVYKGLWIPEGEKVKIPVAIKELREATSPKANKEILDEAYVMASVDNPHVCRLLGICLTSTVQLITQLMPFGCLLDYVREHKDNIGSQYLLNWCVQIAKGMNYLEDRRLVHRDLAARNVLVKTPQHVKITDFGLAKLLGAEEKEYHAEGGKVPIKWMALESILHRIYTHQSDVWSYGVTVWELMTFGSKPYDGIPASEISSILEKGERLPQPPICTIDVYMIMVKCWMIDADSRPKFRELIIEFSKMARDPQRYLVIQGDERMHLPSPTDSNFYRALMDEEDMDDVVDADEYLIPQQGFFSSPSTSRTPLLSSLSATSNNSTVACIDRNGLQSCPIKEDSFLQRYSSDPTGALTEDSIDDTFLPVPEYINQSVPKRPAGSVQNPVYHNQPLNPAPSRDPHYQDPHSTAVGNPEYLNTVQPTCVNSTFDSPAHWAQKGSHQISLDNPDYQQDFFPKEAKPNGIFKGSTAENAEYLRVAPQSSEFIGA
The target of assay [18] is Follistatin-related protein 3 (Homo sapiens) (UniProt O95633). Briefly: FSTL3 binders on small-molecule microarrays, primary screen, biochemical, small-molecule microarray, 635 nm fluorescence (AID 1105).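 Note: score merges emission near 667 nm and signal to noise per printed spot across three slides.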 The note with it: FSTL3 binding, higher = more signal.
Chain of Follistatin-related protein 3 (Homo sapiens) (O95633 whole entry, looked up): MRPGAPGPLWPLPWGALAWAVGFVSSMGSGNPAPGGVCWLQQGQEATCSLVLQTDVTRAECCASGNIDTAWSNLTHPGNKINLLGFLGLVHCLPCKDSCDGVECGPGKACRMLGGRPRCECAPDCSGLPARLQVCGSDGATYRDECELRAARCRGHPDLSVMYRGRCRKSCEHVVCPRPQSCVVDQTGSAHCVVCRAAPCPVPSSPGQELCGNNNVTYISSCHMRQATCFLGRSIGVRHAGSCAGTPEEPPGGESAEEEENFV
The target in assay [19] is Dickkopf-related protein 1 (Homo sapiens) (UniProt O94907). Briefly: DKK1 binders on small-molecule microarrays, primary screen, biochemical, small-molecule microarray, 635 nm fluorescence scan (AID 1106).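 Note: score merges emission near 667 nm with signal to noise over three replicate slides.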 The note with it: DKK1 binding, higher = more signal.
Chain of Dickkopf-related protein 1 (Homo sapiens) (O94907 whole entry, looked up): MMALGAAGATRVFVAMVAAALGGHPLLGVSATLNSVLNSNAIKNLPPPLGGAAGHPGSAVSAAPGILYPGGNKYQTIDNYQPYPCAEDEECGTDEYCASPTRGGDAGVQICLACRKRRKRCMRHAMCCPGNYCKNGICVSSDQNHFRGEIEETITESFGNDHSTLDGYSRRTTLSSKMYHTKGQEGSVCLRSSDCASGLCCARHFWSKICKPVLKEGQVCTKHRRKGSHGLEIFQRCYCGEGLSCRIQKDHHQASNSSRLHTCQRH
For assay [20], the system named is Inhibin beta A chain (activin A). Kind of assay: INHBA (activin A) binders on microarrays, primary screen, biochemical, small-molecule microarray, 635 nm fluorescence scan (AID 1107).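 Note: mouse activin A protein probed at 4.33 µg/mL on printed slides; score merges bound-protein fluorescence near 667 nm with spot signal-to-noise.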 Particulars: small-molecule microarray binding, higher = more signal.

Chain of Fibroblast growth factor 10 (Homo sapiens) (O15520 whole entry, looked up): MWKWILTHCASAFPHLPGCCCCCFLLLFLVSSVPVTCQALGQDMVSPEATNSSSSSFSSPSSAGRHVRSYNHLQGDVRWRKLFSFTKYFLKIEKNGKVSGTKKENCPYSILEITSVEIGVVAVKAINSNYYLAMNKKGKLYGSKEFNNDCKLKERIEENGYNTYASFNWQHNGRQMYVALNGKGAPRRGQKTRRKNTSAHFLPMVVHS

`CC(C)[Si](C#CCCCC#N)(O[C@H](c1ccccc1)c1cn([C@H](C)c2ccccc2)nn1)C(C)C`: the composite z-score was 1.48 in [1]; 0.76 in assay [5]; 0.064 in assay [7]; 1.08 in assay [8]; 1.1 in assay [9]; -0.152 in assay [10]. Moreover, the composite z-score in assay [11] is 0.475; in assay [12] it was 0.0086; in assay [13] it was -0.453; in assay [15], 0.524; in assay [16], 0.973; in assay [17], 0.22. The figures for the composite z-score in assay [18], in assay [19] and in [20] were 1.08, 0.668 and -0.301, respectively. Moreover, the z-score in assay [2] is -0.766 (inactive); in [3], -0.415 (inactive); in assay [4], -3.12 (inactive); in assay [6], 0.674 (inactive); in assay [14] it was -3.01 (inactive).
As to `CC(=O)NCCCC[C@@H]1NC(=O)[C@H]2C[C@@H](C(=O)NCCCCCC[N+](C)(C)C)[C@@H](c3ccc(O)cc3)N2C1=O`, the composite z-score in [1] was 1.55; in assay [5], 3.04; in assay [7] it was -0.0206; in [8], 1.46; in [9], 0.702; in assay [10] it was -0.125. In addition, the composite z-score is 1.71 in assay [11]; -0.186 in [12]; -0.414 in assay [13]; 0.348 in assay [15]; 0.612 in [16]; 0.173 in assay [17]. For the same compound, the results for the composite z-score in assay [18], in assay [19] and in assay [20] were 0.946, 1.23 and 0.965, respectively. In addition, the z-score is -0.509 (inactive) in assay [2]; 0.555 (inactive) in assay [3]; -0.489 (inactive) in [4]; 0.478 (inactive) in assay [6]; -0.652 (inactive) in assay [14].
As to `CCc1cccc(NC(=O)O[C@H]2[C@H](OC(=O)Nc3ccc4c(c3)OCO4)[C@H](OC(=O)Nc3ccc4c(c3)OCO4)[C@@H](OC)O[C@@H]2CO)c1`, the composite z-score is 1.55 in assay [1]; 3.05 in assay [5]; 0.0386 in [7]; 0.795 in assay [8]; 1.08 in [9]; -0.13 in [10]. Also, the composite z-score in assay [11] is 1.44; in assay [12] it was -0.154; in [13], 0.226; in [15] it was 0.699; in [16], 1.32; in assay [17] it was -0.438. The composite z-score in assay [18] worked out at 0.791; in [19] it was 0.129; in [20] it was 0.627. Moreover, the z-score is 1.5 (inactive) in assay [2]; 1.09 (inactive) in [3]; 7.36 (inactive) in [4]; 0.641 (inactive) in assay [6]; -1.34 (inactive) in [14].
Take `COC(=O)[C@@]1(Cc2ccc(F)cc2)[C@H]2c3cc(C(=O)N(C)C)n(CCn4cc([N+](=O)[O-])nc4C)c3C[C@H]2CN1C(=O)c1ccccc1`: the composite z-score is -0.394 in assay [1]; 2.87 in [5]; 0.12 in assay [7]; -0.885 in [8]; -0.455 in assay [9]; -0.0039 in assay [10]. Also, the composite z-score in assay [11] is 0.445; in [12], 0.539; in [13], 0.648; in assay [15], -0.279; in assay [16] it was 0.0339; in [17] it was -0.0789. In addition, the composite z-score in [18] was -0.445; in assay [19], -0.145; in assay [20], 0.894. In addition, the z-score in [2] was 0.126 (inactive); in assay [3], 0.713 (inactive); in [4] it was 0.942 (inactive); in assay [6], -1.66 (inactive); in [14] it was 1.11 (inactive).
On to `Cc1c(-c2ccc(-c3ccc(Cl)c(Cl)c3)o2)nc(-c2ccccc2)c2c1CO[Si]2(C(C)C)C(C)C`, for which the composite z-score in assay [1] was 0.371; in assay [5], 0.867; in [7], -0.216; in [8] it was 0.423; in assay [9], -0.0183; in [10] it was -0.231. Further, the composite z-score is 0.872 in [11]; -0.186 in [12]; 0.11 in assay [13]; 0.316 in assay [15]; -0.449 in assay [16]; -0.532 in assay [17]. In addition, the composite z-score is -0.382 in assay [18], -0.234 in assay [19] and 0.938 in assay [20]. Moreover, the z-score in assay [2] was -0.657 (inactive); in assay [3], -1.69 (inactive); in [4], 0.069 (inactive); in assay [6] it was -1.34 (inactive); in assay [14], 2.11 (inactive).
